Measured values as given in PubChem BioAssay (EPA / NIEHS).
Values joined by “and” are separate entries in the source; they are usually repeats but may differ in a detail not shown here. Equal entries are not always repeated. More than one record can exist for a structure, and the calls need not agree. Active and inactive are the calls of the source. Rule for the calls: active = hit-call score of the fitted dose curve at least 0.9, where 1 is the maximum; inactive = score below 0.9.

What was measured:
[1] = ATG_CRE_CIS: Attagene CIS-FACTORIAL HepG2 Assay for human cAMP Responsive Element (CRE) binding protein 3 (AID 2282926); settings: HepG2 CRE cis-reporter, Attagene multiplexed mRNA; actives raise or lower the signal
Summary of the method: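 HepG2 cells transiently transfected with cis-element-driven multiple reporter transcription units; CRE reporter mRNA measured 24 h after dosing by RT-PCR, 6-FAM labelling, HpaI digestion and capillary electrophoresis. Bidirectional fit versus DMSO baseline.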

[2] = target: CCAAT/enhancer-binding protein beta (Homo sapiens) (UniProt P17676); assay: ATG_C_EBP_CIS: Attagene CIS-FACTORIAL HepG2 Assay for human CCAAT/Enhancer Binding Protein (C/EBP) beta (AID 2282927); settings: HepG2 Attagene cis-factorial transcription factor reporter; actives raise or lower the signal
CCAAT/enhancer-binding protein beta (Homo sapiens), sequence (P17676 whole entry, looked up): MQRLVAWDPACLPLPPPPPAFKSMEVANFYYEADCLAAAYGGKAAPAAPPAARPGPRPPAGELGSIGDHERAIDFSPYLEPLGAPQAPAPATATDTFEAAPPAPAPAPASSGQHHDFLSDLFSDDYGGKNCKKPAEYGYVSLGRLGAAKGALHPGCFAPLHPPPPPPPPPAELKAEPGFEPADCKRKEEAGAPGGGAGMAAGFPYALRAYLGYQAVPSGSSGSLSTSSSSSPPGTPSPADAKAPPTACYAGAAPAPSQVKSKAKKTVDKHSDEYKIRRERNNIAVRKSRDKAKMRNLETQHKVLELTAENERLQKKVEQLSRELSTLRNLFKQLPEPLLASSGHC
Summary of the method: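 Transiently transfected HepG2 (MRTU library, endogenous TF-driven promoters); 24 h dosing; total RNA → oligo(dT) RT → PCR → 6-FAM primer extension → HpaI digest → CE; fit bidirectionally vs DMSO.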

[3] = ATG_CMV_CIS: Attagene CIS-FACTORIAL HepG2 Assay for human CMV (Internal Marker) (AID 2282928); settings: HepG2 CMV promoter reporter, transcription factor profiling; actives raise or lower the signal;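 note: endpoint acts as a background internal control marker rather than a target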
Summary of the method: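 CMV internal-marker background readout in transiently transfected HepG2 cells bearing cis-regulated reporter units. Reporter mRNA is measured 24 h after dosing by RT-PCR and capillary electrophoresis, with bidirectional fitting against DMSO.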

[4] = ATG_DR4_LXR_CIS: Attagene CIS-FACTORIAL HepG2 Assay for human Liver X Receptor (LXR), DR4 submotif (AID 2282929); settings: HepG2 Attagene DR4 cis-reporter, mRNA transcription; actives raise or lower the signal
Summary of the method: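 HepG2 cells transiently transfected with cis-promoter-driven multiplexed reporter units (DR4 element) were dosed for 24 h. Reporter mRNA was quantified by RT-PCR, fluorescent primer extension, HpaI digestion and capillary electrophoresis; bidirectional fitting versus DMSO baseline.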

[5] = target: Aryl hydrocarbon receptor (Homo sapiens) (UniProt P35869); assay: ATG_Ahr_CIS: Attagene CIS-FACTORIAL HepG2 Assay for human Aryl Hydrocarbon Receptor (Ahr) (AID 2282930); settings: HepG2 AhR cis-factorial reporter transcription; actives raise or lower the signal
Aryl hydrocarbon receptor (Homo sapiens), sequence (P35869 whole entry, looked up): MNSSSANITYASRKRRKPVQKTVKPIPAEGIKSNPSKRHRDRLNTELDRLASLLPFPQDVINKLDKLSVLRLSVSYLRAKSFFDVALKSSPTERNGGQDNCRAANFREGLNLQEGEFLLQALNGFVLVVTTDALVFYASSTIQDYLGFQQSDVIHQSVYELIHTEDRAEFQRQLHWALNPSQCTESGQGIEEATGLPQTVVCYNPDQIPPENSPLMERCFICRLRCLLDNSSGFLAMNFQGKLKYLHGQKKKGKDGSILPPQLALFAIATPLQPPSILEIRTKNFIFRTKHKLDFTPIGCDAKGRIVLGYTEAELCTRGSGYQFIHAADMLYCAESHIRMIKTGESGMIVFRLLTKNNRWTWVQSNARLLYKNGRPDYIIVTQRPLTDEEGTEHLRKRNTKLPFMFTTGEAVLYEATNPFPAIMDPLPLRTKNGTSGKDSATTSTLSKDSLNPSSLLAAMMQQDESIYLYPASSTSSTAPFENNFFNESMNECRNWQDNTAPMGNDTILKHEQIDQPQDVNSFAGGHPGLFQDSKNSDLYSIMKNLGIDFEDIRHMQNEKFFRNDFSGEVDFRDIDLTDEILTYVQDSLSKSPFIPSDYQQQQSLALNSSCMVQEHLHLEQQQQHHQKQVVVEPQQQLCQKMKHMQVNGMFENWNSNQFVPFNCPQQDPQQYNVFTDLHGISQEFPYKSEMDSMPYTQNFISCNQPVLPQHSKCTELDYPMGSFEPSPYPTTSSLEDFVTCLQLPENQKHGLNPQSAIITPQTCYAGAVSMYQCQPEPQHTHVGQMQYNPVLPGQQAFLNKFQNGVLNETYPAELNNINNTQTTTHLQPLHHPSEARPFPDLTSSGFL
Summary of the method: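 Read-out: reporter mRNA quantified by RT-PCR with fluorescent primer extension and capillary electrophoresis. Human HepG2 liver cells carried transfected cis-promoter reporter units and were exposed to chemical for 24 h; gain or loss fitted relative to DMSO.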

[6] = ATG_AP_1_CIS: Attagene CIS-FACTORIAL HepG2 Assay for human Activator Protein 1 (AP-1) (AID 2282931); settings: HepG2 Attagene cis-factorial AP-1 reporter mRNA; actives raise or lower the signal
Summary of the method: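 HepG2 cells transiently transfected with cis-element-driven multiplex reporter units; 24 h compound exposure. Reporter mRNA quantified by RT-PCR, FAM-labelled fragments resolved by capillary electrophoresis; bidirectional fit versus DMSO baseline.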

[7] = ATG_AP_2_CIS: Attagene CIS-FACTORIAL HepG2 Assay for human Activator Protein 2 (AP-2) (AID 2282932); settings: HepG2 AP-2 cis-reporter, Attagene transcription factor profiling; actives raise or lower the signal
Summary of the method: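 HepG2 cells transiently transfected with cis-element reporter units and exposed for 24 h. Reporter mRNA measured by RT-PCR, FAM labelling, HpaI digestion and capillary electrophoresis. Changes in either direction fitted relative to DMSO.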

[8] = ATG_BRE_CIS: Attagene CIS-FACTORIAL HepG2 Assay for human Bone Morphogenetic Protein (BMP) Response Element (BRE) (AID 2282933); settings: HepG2 BMP response element reporter, Attagene transcription factor profiling; actives raise or lower the signal
Summary of the method: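 Endogenous transcription factor activity at a BMP response element was monitored in transfected HepG2 cells 24 h after dosing. Fluorescent RT-PCR products were resolved by capillary electrophoresis, and activity was fitted in both directions versus DMSO.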

[9] = target: Retinoic acid receptor alpha (Homo sapiens) (UniProt P10276); assay: ATG_DR5_RAR_CIS: Attagene CIS-FACTORIAL HepG2 Assay for human Retinoic Acid Receptor Alpha (RARE), DR5 submotif (AID 2282934); settings: HepG2 Attagene cis-factorial RARE DR5 reporter, mRNA; actives raise or lower the signal;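 for AC50: reporter responds to endogenous RAR alpha beta and gamma in HepG2 not RARA alone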
Retinoic acid receptor alpha (Homo sapiens), sequence (P10276 whole entry, looked up): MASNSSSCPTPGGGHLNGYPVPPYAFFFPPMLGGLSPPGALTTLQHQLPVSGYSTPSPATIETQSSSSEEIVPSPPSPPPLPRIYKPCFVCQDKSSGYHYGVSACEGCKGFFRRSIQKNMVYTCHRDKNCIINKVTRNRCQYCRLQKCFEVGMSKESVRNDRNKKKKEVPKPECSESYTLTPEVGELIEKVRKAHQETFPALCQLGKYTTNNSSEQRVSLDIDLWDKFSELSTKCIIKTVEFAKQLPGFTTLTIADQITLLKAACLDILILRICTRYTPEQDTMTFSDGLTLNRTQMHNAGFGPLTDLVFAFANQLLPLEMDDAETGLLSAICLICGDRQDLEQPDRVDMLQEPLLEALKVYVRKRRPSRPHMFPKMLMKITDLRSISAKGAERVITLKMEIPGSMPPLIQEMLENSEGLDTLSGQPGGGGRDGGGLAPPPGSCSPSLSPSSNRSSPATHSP
Summary of the method: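 Read-out: DR5-driven reporter transcript measured by RT-PCR, 6-FAM primer extension, HpaI digest and capillary electrophoresis. Human HepG2 liver cells carry transiently transfected cis-element reporter constructs; dosing lasts 24 h. Gain or loss of signal fitted against DMSO baseline.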

[10] = target: Transcription factor E2F1 (Homo sapiens) (UniProt Q01094); assay: ATG_E2F_CIS: Attagene CIS-FACTORIAL HepG2 Assay for human E2F Transcription Factor 1 (AID 2282935); settings: HepG2 Attagene cis-reporter, E2F reporter RNA transcripts; actives raise or lower the signal
Transcription factor E2F1 (Homo sapiens), sequence (Q01094 whole entry, looked up): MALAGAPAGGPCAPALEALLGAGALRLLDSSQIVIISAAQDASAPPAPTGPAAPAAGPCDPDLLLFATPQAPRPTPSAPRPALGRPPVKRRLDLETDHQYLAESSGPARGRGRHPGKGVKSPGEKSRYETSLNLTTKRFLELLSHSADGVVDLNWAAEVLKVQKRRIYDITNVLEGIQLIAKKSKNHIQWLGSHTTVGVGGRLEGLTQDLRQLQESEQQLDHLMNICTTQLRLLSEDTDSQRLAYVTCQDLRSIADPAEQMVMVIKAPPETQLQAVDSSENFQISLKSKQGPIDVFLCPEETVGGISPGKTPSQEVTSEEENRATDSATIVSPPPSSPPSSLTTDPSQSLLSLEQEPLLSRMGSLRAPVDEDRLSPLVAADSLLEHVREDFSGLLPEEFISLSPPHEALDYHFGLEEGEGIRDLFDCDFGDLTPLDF
Summary of the method: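 Endogenous E2F1 activity read through cis-promoter reporter units transfected into HepG2. After 24 h compound treatment, reporter mRNA measured by RT-PCR, HpaI digestion and capillary electrophoresis. Bidirectional fit versus DMSO.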

[11] = ATG_E_Box_CIS: Attagene CIS-FACTORIAL HepG2 Assay for human Enhancer Box (E-box) (AID 2282936); settings: HepG2 E-box cis-reporter transcription, actives raise or lower the signal
Summary of the method: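 HepG2 cells transiently transfected with multiplexed cis-element reporter units, dosed 24 h; reporter mRNA quantified by RT-PCR, 6-FAM labelling, HpaI digestion and capillary electrophoresis. E-box (USF1) signal fitted bidirectionally vs DMSO.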

[12] = ATG_M_61_CIS: Attagene CIS-FACTORIAL HepG2 Assay for M61 Transcription Factor (Internal Marker) (AID 2282937); settings: HepG2 Attagene CIS-FACTORIAL M61 internal marker reporter; actives raise or lower the signal
Summary of the method: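 HepG2 cells transiently transfected with cis-element-driven multiple reporter transcription units, dosed for 24 h. Reporter mRNA measured by RT-PCR, 6-FAM primer-extension labelling, HpaI digestion and capillary electrophoresis; bidirectional fit versus DMSO baseline.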

[13] = ATG_EGR_CIS: Attagene CIS-FACTORIAL HepG2 Assay for human Early Growth Response 1 (EGR1) (AID 2282938); settings: HepG2 Attagene CIS-FACTORIAL EGR reporter mRNA; actives raise or lower the signal
Summary of the method: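 HepG2 cells transiently transfected with cis-promoter-driven multiplexed reporter transcription units; reporter mRNA measured 24 h after compound dosing by RT-PCR, 6-FAM primer extension, HpaI digestion and capillary electrophoresis. Bidirectional fit versus DMSO baseline.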

[14] = ATG_M_19_CIS: Attagene CIS-FACTORIAL HepG2 Assay for M19 Transcription Factor (Internal Marker) (AID 2282939); settings: HepG2 Attagene CIS-FACTORIAL M19 internal marker reporter; actives raise or lower the signal
Summary of the method: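 Background-control endpoint from a multiplexed HepG2 reporter panel. Cells carrying cis-regulated reporter constructs are treated 24 h, then reporter transcripts are amplified, fluorescently labelled and sized by capillary electrophoresis. DMSO defines baseline.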

[15] = ATG_ERE_CIS: Attagene CIS-FACTORIAL HepG2 Assay for Estrogen Response Element (ERE) (AID 2282940); settings: HepG2 ERE cis-reporter, Attagene RNA transcript; actives raise or lower the signal
Summary of the method: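 Cells used were human hepatoma HepG2, transfected with multiple reporter transcription units under cis-regulatory promoters. Reporter mRNA, read 24 h post-dosing via fluorescent RT-PCR products on capillary electrophoresis, was fitted bidirectionally relative to DMSO.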

[16] = ATG_Ets_CIS: Attagene CIS-FACTORIAL HepG2 Assay for human Erythroblast Transformation Specific (ETS) (AID 2282941); settings: HepG2 ETS cis-reporter transcription, actives raise or lower the signal
Summary of the method: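 HepG2 cells transfected with multiple cis-regulated reporter units measuring endogenous ETS-driven transcription, 24 h after dosing. Reporter mRNA quantified by RT-PCR with capillary electrophoresis; bidirectional fit relative to DMSO.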

[17] = target: Hepatocyte nuclear factor 3-beta (Homo sapiens) (UniProt Q9Y261); assay: ATG_FoxA2_CIS: Attagene CIS-FACTORIAL HepG2 Assay for human Forkhead box A2 (FOXA2) (AID 2282942); settings: HepG2 cis-reporter transcription factor activity, 24 h; actives raise or lower the signal
Hepatocyte nuclear factor 3-beta (Homo sapiens), sequence (Q9Y261 whole entry, looked up): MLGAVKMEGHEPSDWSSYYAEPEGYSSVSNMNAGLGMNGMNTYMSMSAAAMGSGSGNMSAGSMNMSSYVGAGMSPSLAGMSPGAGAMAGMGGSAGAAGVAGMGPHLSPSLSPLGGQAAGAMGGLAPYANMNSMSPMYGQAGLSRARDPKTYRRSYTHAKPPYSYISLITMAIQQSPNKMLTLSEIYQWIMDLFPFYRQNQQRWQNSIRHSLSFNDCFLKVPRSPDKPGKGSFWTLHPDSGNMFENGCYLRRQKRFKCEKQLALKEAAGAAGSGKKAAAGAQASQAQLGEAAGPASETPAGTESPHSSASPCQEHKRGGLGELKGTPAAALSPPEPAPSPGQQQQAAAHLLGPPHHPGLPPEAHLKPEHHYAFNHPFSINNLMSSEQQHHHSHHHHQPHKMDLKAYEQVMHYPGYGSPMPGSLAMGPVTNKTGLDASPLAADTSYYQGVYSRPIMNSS
Summary of the method: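 HepG2 cells transiently transfected with multiple cis-regulated reporter transcription units, dosed for 24 h. Reporter mRNA measured by RT-PCR, 6-FAM labelling, HpaI digestion and capillary electrophoresis; bidirectional fitting against DMSO baseline.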

[18] = ATG_FoxO_CIS: Attagene CIS-FACTORIAL HepG2 Assay for human Forkhead box O (FoxO) (AID 2282943); settings: HepG2 Attagene cis-reporter, FoxO element, mRNA; actives raise or lower the signal
Summary of the method: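 Read-out: fluorescence of 6-FAM-labelled reporter cDNA fragments resolved by capillary electrophoresis. Transiently transfected HepG2 cells were dosed for 24 h; activity fitted in both directions relative to DMSO controls.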

[19] = ATG_GATA_CIS: Attagene CIS-FACTORIAL HepG2 Assay for human GATA Binding Protein (AID 2282944); settings: HepG2 GATA cis-element reporter, Attagene multiplex mRNA; actives raise or lower the signal
Summary of the method: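 Endogenous transcription factor activity was captured through cis-promoter-driven reporters in transfected HepG2 cells. After 24 h exposure, reporter transcripts were quantified by RT-PCR with fluorescent capillary electrophoresis, and responses fitted both directions against DMSO.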

[20] = ATG_GLI_CIS: Attagene CIS-FACTORIAL HepG2 Assay for human Zinc Finger Protein GLI1 (AID 2282945); settings: HepG2, Attagene cis-factorial reporter mRNA, GLI element; actives raise or lower the signal
Summary of the method: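 Transiently transfected HepG2 cells report endogenous transcription factor activity via cis-element-driven reporter units. After 24 h compound exposure, reporter mRNA was measured by RT-PCR with capillary electrophoresis; bidirectional fitting against DMSO baseline.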

Measured: AC50

Cc1ccc2oc(CN(Cc3ccccc3)C(=O)Nc3c(F)cc(F)cc3F)c(-c3ccc(Cl)cc3)c2c1
inactive: [1] | [2] | [3] | [4] | [5] | [6] | [7] | [8] | [9] | [10] | [11] | [12] | [13] | [14] | [15] | [16] | [17] | [18] | [19] | [20]

O=C1CCC(C2CCCCC2)CC1
active: [3] 100 µM and 39.3 µM | [6] 133 µM [middle of 4 runs] | [7] 163 µM | [8] 147 µM and 156 µM | [11] 185 µM | [13] 130 µM | [16] 131 µM
inactive: [1] | [2] | [3] | [5] | [7] | [8] | [9] | [10] | [11] | [12] | [13] | [14] | [16] | [17] | [18] | [20]

CCN(Cc1cccnc1)C(=O)c1cccc(Cl)c1[C@]1(C)C(=O)N(Cc2ccc(OC)cc2OC)c2ccc(Cl)cc21
active: [1] 10.8 µM | [3] 8.21 µM | [4] 7.45 µM | [5] 1.75 µM | [6] 10.3 µM | [9] 0.293 µM | [10] 7.42 µM | [13] 3.83 µM
inactive: [2] | [7] | [8] | [11] | [12] | [14] | [15] | [16] | [17] | [20]

CC1(C)NC(=O)N(c2ccc([N+](=O)[O-])c(C(F)(F)F)c2)C1=O
inactive: [1] | [2] | [3] | [5] | [6] | [8] | [9] | [10] | [11] | [12] | [13] | [14] | [16] | [17] | [20]
active: [1] 0.00911 µM | [6] 39.2 µM | [9] 0.083 µM

c1ccc2n[nH]nc2c1
inactive: [1] | [2] | [3] | [4] | [5] | [6] | [8] | [9] | [10] | [11] | [12] | [13] | [14] | [16] | [17] | [19] | [20]
active: [5] 51.9 µM
